The list is not random: actives were taken first. Their share in the collection is about 3%.
esBAF inh – blocks esBAF chromatin remodeling in mouse ES cells. reporter increase, % at 12.5 µM. 350,000 compounds, 2% hits. Bmi1-luciferase knock-in reporter, 24 h; 100% = twice the neutral-well signal; in the data active = activation above about 40%; inconclusive = no clear call, values can overlap the other calls;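 also: a rise in the Bmi1 reporter signal indicates esBAF inhibition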
Statin myotox sup – protects C2C12 myotubes from simvastatin toxicity; ATP luminescence, 48 h; scaled: DMSO 0, geranylgeraniol control 100; rescue of ATP level, % at 7.49 µM; 330,000 compounds, 0.78% hits; AID 602340;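 active = mean ATP rescue above about 67%, or every replicate alone reaching that limit, limit read from the data, passing the limit was not always enough; inconclusive = no clear call, values can overlap the other calls; inactive = mean under the limit and some replicate under it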;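 also: myotubes were challenged with 10 µM simvastatin during compound exposure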
MITF TRPM1 HTS – MITF TRPM1 promoter activation in melanoma cells | SK-MEL-5 TRPM1-promoter luciferase, 24 h; % of positive control, neutral wells = 0 | activation, % at 12.5 µM | 300,000 compounds, 0.75% hits | AID 588334;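 active = mean activation of at least 80% with every replicate also reaching 80%; inconclusive = mean reaches 80% but some replicate falls short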
Wnt bcat act – activates Wnt/beta-catenin signaling in a reporter cell assay; activator, plate reader; activation, % at 9.35 µM; 300,000 compounds, 1.2% hits; AID 743398; in the data active = activation above about 30%, passing the limit was not always enough; inconclusive = no clear call, values can overlap the other calls
Numbers stand for hits; 0 = inactive; ? = inconclusive; - = no result given.

SMILES | esBAF inh | Statin myotox sup | MITF TRPM1 HTS | Wnt bcat act
O=C(NC1CC1)c1ccc2c(Cl)c3c(nc2c1)CCCC3 | 47 | 0 | 0 | 0
O=C(Nc1ccc(Cl)cc1C(=O)Nc1ccncc1)c1ccco1 | 0 | 91 | 0 | 0
Clc1ccccc1N=C1NN=C(c2cccs2)CS1 | 66 | 0 | 0 | 0
CCC(=O)Nc1ccc2c(c1)OC[C@H](C)N(C(=O)CC)C[C@H](C)[C@H](OC)CN(C)C2=O | 0 | 0 | - | -
COc1ccc([C@H]2CC(=O)C=C(c3ccc(F)nc3)C2)cc1OC | 0 | 90 | 0 | 0
CC(C)NC(=O)Nc1cccc2c1O[C@H](CN(C)C(=O)Nc1ccc3c(c1)OCO3)[C@H](C)CN([C@H](C)CO)C2=O | 0 | 0 | - | -
Nc1ccc2c(S(=O)(=O)O)cccc2c1S(=O)(=O)O | - | 102.3 | 0 | 0
C[C@@H]1CCCCO[C@H](CN(C)Cc2ccncc2)[C@@H](C)CN([C@@H](C)CO)C(=O)c2cc(NC(=O)CCC(F)(F)F)ccc2O1 | 0 | 0 | - | -
CC(C)COc1nc2ccccc2c(=O)n1OCC(=O)O | 0 | 116.1 | 0 | -
COc1cccc(/C=C/c2n[nH]c(=O)c(C#N)c2C)c1 | 0 | 94 | 0 | 0
CC(C)NC(=O)N1CC[C@@H]2[C@H]1c1cc(Br)ccc1N(C)[C@@H]2CO | 0 | 0 | - | -
COc1ccc(Nc2nc(N)c([N+](=O)[O-])c(N3CCCC3)n2)cc1 | 0 | 0 | 0 | 0
C[C@H]1CN([C@@H](C)CO)C(=O)c2cc(NS(=O)(=O)c3ccc(F)cc3)ccc2O[C@H]1CN(C)Cc1ccc(C(=O)O)cc1 | 0 | - | - | -
COCC(=O)n1nc(-c2ccccc2)nc1NCc1ccc(N(C)C)cc1 | 50 | 0 | 0 | 0
Cc1ccc(NC(=O)c2ccoc2C)cc1C | - | - | 0 | 30.7
CC(C)NC(=O)N(C)C[C@H]1Oc2ccc(NC(=O)CCN3CCOCC3)cc2CC(=O)N([C@@H](C)CO)C[C@H]1C | 0 | 0 | - | -
COc1ccccc1OCCNC(=O)c1ccc(Br)cc1 | 56 | 0 | 0 | 0
C[C@@H]1CN([C@H](C)CO)S(=O)(=O)c2ccc(C#Cc3ccccc3F)cc2O[C@@H]1CN(C)CC1CC1 | 0 | 0 | - | -
CCOC(=O)C/C(=N\Nc1ncnc2ccccc12)c1ccccc1 | 43 | 0 | 0 | 0
CCOC(=O)c1nn(-c2ccc(Cl)cc2)cc1O | 65 | 0 | 101 | ?
COCc1nn2c(N)c(-c3ccccc3)cnc2c1-c1ccccc1 | 50.2 | 0 | 107.8 | 0
CCSc1nnc(NC(=O)c2cccc(OCc3c(C)noc3C)c2)s1 | 0 | 0 | - | -
c1ccc2nc(-c3ccncc3)ccc2c1 | 0 | - | - | -
C(=N\Nc1ncnc2ccccc12)/c1ccccc1 | 70 | 0 | 0 | 0
CC1(C)CC(=O)C(N=Nc2ccc(F)cc2)=C(O)C1 | - | - | 0 | 44
SMILES | esBAF inh | Statin myotox sup | MITF TRPM1 HTS | Wnt bcat act
Cc1nn2cc(-c3cccc(Cl)c3)cnc2c1Cl | 78.9 | 0 | 0 | 0
CC(Oc1ccc(Cl)cc1Cl)c1nc(-c2ccc(NC(=O)c3ccco3)cc2)no1 (stereo unspecified) | 50 | 0 | - | -
O=C(COc1ccccc1F)Nc1ccc2c(c1)OCCO2 | 0 | 0 | 0 | 0
CN(C)c1ccc(-c2cccc3nccn23)cc1 | 0 | 0 | - | 0
Cc1ccnc(NC(=O)CNC(=O)c2sc3ccccc3c2Cl)c1 | 52 | 0 | 85 | 0
O=C(CNC(=O)c1ccccc1F)c1ccccc1 | 0 | 0 | - | 38
CCOc1cc(N2CCOCC2)c(OCC)cc1NC(=O)CN1C(=O)NC2(CCCCCCC2)C1=O | 0 | 0 | 0 | 0
COc1ccc(-c2ccc(C(=O)Nc3ccc(NC(C)=O)cc3)c3occc23)c(C)c1 | 0 | 0 | - | 0
Nc1c2c(nc3sc4c(c13)CCCC4)-c1ccccc1CC2 | 0 | 0 | - | 42
Cc1cccc2c(N=NC(=O)C(C)n3cnc4ccccc4c3=O)c(O)[nH]c12 (stereo unspecified) | - | - | 0 | 0
CCc1cc(/C(Cc2ccccn2)=N\O)c(O)cc1O | 0 | 0 | 0 | 0
O=C1CCC[C@@H]2C[C@@]3(C[C@@H]4CCN1[C@H]24)Nc1cc(Cl)c(Cl)cc1NC3=NCc1ccccc1 | 74.3 | 0 | 0 | 0
Cc1ccc(S(=O)(=O)Nc2ccc3c(c2)CC(=O)N([C@@H](C)CO)C[C@@H](C)[C@@H](CN(C)S(=O)(=O)c2cn(C)cn2)O3)cc1 | 0 | 0 | - | -
C[C@H]1CN([C@@H](C)CO)C(=O)Cc2cc(NC(=O)Nc3ccccc3)ccc2O[C@H]1CN(C)Cc1ccc(Cl)c(Cl)c1 | 0 | 0 | - | -
Cc1ccc(-n2nc3ccc(N)cc3n2)cc1 | - | - | 0 | -
CN(C)CC(=O)Nc1ccc2c(c1)[C@H]1C[C@H](CC(=O)NCc3cccnc3)O[C@@H](CO)[C@H]1O2 | 0 | 0 | - | -
CC(C)NC(=O)Nc1ccc2c(c1)C(=O)N([C@H](C)CO)C[C@H](C)[C@H](CN(C)CC1CC1)OCCCC[C@H](C)O2 | 0 | 0 | - | -
O=C(CNC(=O)c1ccccc1)OCC(=O)N1N=C(c2ccc(Cl)cc2)CC1c1ccco1 (stereo unspecified) | - | - | 0 | 41
c1ccc(CSCc2cn3ccccc3n2)cc1 | 70 | 0 | 0 | 0
COc1cccc(-c2nc(-c3cccs3)no2)c1 | 0 | 0 | 0 | 0
CC1COc2c3ccccc3nn21 (stereo unspecified) | - | - | - | 0
COc1ccc(S(=O)(=O)N(C)C[C@@H]2Oc3ccc(NC(=O)Nc4cccc5ccccc45)cc3CC(=O)N([C@H](C)CO)C[C@@H]2C)cc1 | 0 | 0 | - | -
COc1ccc(-c2ccc(C(=O)NCc3ccccc3)c3occc23)c(C)c1 | 50 | 0 | - | 0
COC(=O)C(Cc1c[nH]c2ccccc12)NC(=O)CNC(C)=O (stereo unspecified) | 0 | 0 | 0 | -
Cc1cc(S(=O)(=O)Nc2nc(CN3CCOCC3)nc3sc4c(c23)CCCC4)ccc1F | 0 | 121.1 | 0 | 0
SMILES | esBAF inh | Statin myotox sup | MITF TRPM1 HTS | Wnt bcat act
COc1ccccc1S(=O)(=O)N[C@H]1CC[C@@H](CCNC(=O)C2CCCCC2)O[C@H]1CO | 0 | 0 | - | -
CC(=O)OCc1nc2ccccc2s1 | 43 | - | 0 | ?
CN(C)c1cccc(-c2csc(N3CCC(C(N)=O)CC3)n2)c1 | 60.3 | 0 | 83.5 | 32.6
Cc1ccc(-c2onc3ccc(C(=O)O)cc23)cc1 | 50.1 | 0 | - | 0
COc1cccc(-c2noc(-c3ccc4c(c3)OCO4)n2)c1 | - | - | 0 | 42
C[C@H](CO)N1C[C@H](C)[C@H](CN(C)Cc2ccc(C(F)(F)F)cc2)Oc2c(NS(=O)(=O)c3cccs3)cccc2C1=O | 0 | 0 | - | -
N#C/C(=C\c1cccnc1)c1nc2c(s1)CCCC2 | - | - | 0 | 0
Cc1cccc(NC(=S)N/C(=N/S(=O)(=O)c2ccccc2)c2ccccc2)c1 | 78 | 0 | 0 | 0
CC(=O)N1CCN(c2ccc(NC(=O)c3cccc(F)c3)cc2)CC1 | 53.7 | 0 | - | 0
CCn1c(NC(=O)c2ccccc2)nc2ccccc21 | - | - | - | 31
CC(=O)Nc1ccc(C(=O)COC(=O)c2ccco2)c(F)c1 | 44 | 0 | 0 | 0
CC(C)(C)c1ccc(C(=O)NC(=S)Nn2cnnc2)cc1 | 44 | 0 | 0 | 0
O=C(c1ccc2nc(Cc3cccc(Cl)c3)oc2c1)N1CCC(O)CC1 | - | - | 0 | 0

Bioassay records from PubChem BioAssay.
